This is an account of results in PubChem BioAssay AID488984 (The Scripps Research Institute Molecular Screening Center, 2010).

Unmarked numbers belong to inactive results. Activity calls are given as the source filed them. Rule as the data show it: active = inhibition above about 55%; inactive = the rest.

For the test, the system named is SARS coronavirus 3C-like protease (3CLpro, nsp5). In words: blockers of SARS 3CLpro activity – biochemical, fluorescence, set 2, late-stage follow-up (AID 488984). The settings on record: recombinant 3CLpro, fluorogenic peptide cleavage; at 100 µM; stronger effect = higher value.
Take `CC(C)c1ccc(N(C(=O)c2n[nH]c3ccccc23)C(C(=O)NC(C)(C)C)c2cccnc2)cc1` (configuration not stated): the inhibition (as a rule, the drop in the measured response relative to a control, in per cent) was 13.2%. As for `CC(C)c1ccc(N(C(=O)c2ccc(C#N)cc2)C(C(=O)NC(C)(C)C)c2ccsc2)cc1` (configuration not stated), the inhibition was -5.45%. As for `CC(=O)Nc1ccc(N(C(=O)Cn2ccnc2C)C(C(=O)NC(C)(C)C)c2ccsc2)cc1` (configuration not stated), the figure is 2.36%; as for `Cc1nc2ccccc2n1CC(=O)N(c1ccc(NC(=O)C(C)C)cc1)C(C(=O)NC(C)(C)C)c1ccsc1` (configuration not stated), 0.26%. As for `CCC(=O)Nc1ccc(N(C(=O)Cn2ccnc2C)C(C(=O)NC(C)(C)C)c2ccsc2)cc1` (configuration not stated), the figure is 5.34%; as for `CC(C)c1ccc(N(C(=O)Cc2c[nH]c3ccccc23)C(C(=O)NC(C)(C)C)c2cccnc2)cc1` (configuration not stated), 3.78%; as for `CC(C)(C)NC(=O)C(c1cccnc1)N(C(=O)c1cccc2c1CCCC2)C1CC1` (configuration not stated), 8.14%. Regarding `CC(C)(C)NC(=O)C(c1ccsc1)N(C(=O)Cc1cccc2ccccc12)c1ccc(OCF)cc1` (configuration not stated), the inhibition was 18.2%. The figure for `CC(C)c1ccc(N(C(=O)Cc2cccnc2)C(C(=O)NC(C)(C)C)c2cccnc2)cc1` (configuration not stated) is 2.83%; for `CC(C)(C)NC(=O)C(c1ccsc1)N(C(=O)c1cccc2c1CCCC2)c1ccc(OCF)cc1` (configuration not stated) it is 12.6%. Take `CC(C)(C)NC(=O)C(c1cccnc1)N(C(=O)Cc1c[nH]c2ccccc12)c1ccc(F)cc1` (configuration not stated): the inhibition is 5.7%. In the case of `CC(C)(C)NC(=O)C(c1ccsc1)N(C(=O)Cc1cccnc1)C1CC1` (configuration not stated), the inhibition was 25.9%. `CC(C)(C)NC(=O)C(c1ccsc1)N(C(=O)c1ccc(C#N)cc1)c1ccc(F)cc1` (configuration not stated): the inhibition was 17.4%. On to `CC(C)(C)NC(=O)C(c1cccnc1)N(C(=O)c1n[nH]c2ccccc12)c1ccc(F)cc1` (configuration not stated), for which the inhibition is 9.24%. `CC(C)(C)NC(=O)C(c1ccsc1)N(C(=O)c1n[nH]c2ccccc12)c1ccc(OC(F)F)cc1` (configuration not stated): the inhibition was 14.3%. For `CC(=O)Nc1ccc(N(C(=O)Cn2nnc3ccccc32)C(C(=O)NC(C)(C)C)c2ccsc2)cc1` (configuration not stated), the inhibition was 94.8% (active). Turning to `CC(C)c1ccc(N(C(=O)c2ccco2)C(C(=O)NC(C)(C)C)c2cccnc2)cc1` (configuration not stated), the inhibition is 65.6% (active). As for `CC(C)(C)NC(=O)C(c1ccsc1)N(C(=O)Cn1cnc2ccccc21)c1ccc(NS(C)(=O)=O)cc1` (configuration not stated), the figure is 38%; as for `CC(C)(C)NC(=O)C(c1cccnc1)N(C(=O)c1ccc(C#N)cc1)C1CC1` (configuration not stated), -4.03%. As for `CC(C)(C)NC(=O)C(c1cccnc1)N(C(=O)c1n[nH]c2ccccc12)c1ccc(C(C)(C)C)cc1` (configuration not stated), the inhibition was 20.6%. On to `CC(C)(C)NC(=O)C(c1cccnc1)N(C(=O)c1ccc(C(F)(F)F)nc1)C1CC1` (configuration not stated), for which the inhibition is 5.34%.

Turning to `CC(C)(C)NC(=O)C(c1ccsc1)N(C(=O)c1ccco1)c1ccc(C(C)(C)C)cc1` (configuration not stated), the inhibition is 19.5%.
